# Source: PubChem BioAssay AID2732 (Emory University Molecular Libraries Screening Center, 2010)
# About 8,200 (3.7%) of roughly 220,000 compounds were called active.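 The calls were made as follows: active = compounds that reduced the stress-induced luciferase reporter signal by more than about 70% of percent inhibition (limit read from the data); inactive = the rest.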 The list comes from a sample in which actives are over-represented; it also holds similar structures and randomly drawn compounds.
# Test: blockers of ER-stress CHOP reporter expression – cell-based, unfolded protein response, luciferase reporter, primary screen (AID 2732);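 also: 0% = tunicamycin plus vehicle and 100% = wells without tunicamycin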
# Conditions: CHO-K1 CHOP-promoter luciferase, tunicamycin-induced, 15-18 h; at 10 µM; active compounds read high
row,SMILES,inhibition
1,O=[N+]([O-])c1cccc(Nc2c3ccccc3nc3ccccc23)c1,47.9% (inactive)
2,Nc1ccccc1C(=O)NC1CCCCNC1=O (stereo not drawn),13.6% (inactive)
3,O=C(c1ccc(Cl)c([N+](=O)[O-])c1)N1CCN(c2ccccc2)CC1,-20.4% (inactive)
4,O=C(Nc1nc2ccc([N+](=O)[O-])cc2s1)c1ccc(S(=O)(=O)N2CCCc3ccccc32)cc1,80.6% (active)
5,CCOC(=O)/C=C/CN(C(=O)OC(C)(C)C)S(=O)(=O)N1CC=CC1,0.06% (inactive)
6,Cc1noc(C)c1C(=O)OCC(=O)N1CCN(S(=O)(=O)c2ccc3ccccc3c2)CC1,4.18% (inactive)
7,COc1ccc(/C=C/C(=O)Nc2ccc(C)cc2)cc1S(=O)(=O)N1CCOCC1,-1.01% (inactive)
8,O=c1cc(CCl)nc2scc(-c3ccccc3)n12,-35.4% (inactive)
9,CN(C)C(=O)c1coc2nc3ccccc3nc12,20.5% (inactive)
10,Cc1ccc(SCC(=O)Nc2ncc(C)s2)cc1,4.03% (inactive)
11,Cc1cc(NC(=O)CSc2nc(C(C)C)nc3sc4c(c23)CCC(C)C4)no1 (stereo not drawn),78.5% (active)
12,O=C(O)c1ccccc1OCc1ccccc1Cl,-5.39% (inactive)
13,O=C(O)C1CC=CCC1C(=O)Nc1ccccc1C(=O)N1CCN(c2ccccc2)CC1 (stereo not drawn),12.7% (inactive)
14,CCOC(=O)CN1CCC(c2ccccc2)CC1,8.89% (inactive)
15,Cc1noc(C)c1/C=N/Nc1ccc2ccccc2n1,16.5% (inactive)
16,CCCC(=O)Nc1ccc(C(=O)NCCCn2ccnc2)cc1,73.7% (active)
17,CCC(=O)/C=C1\Sc2ccccc2N1CC,14.1% (inactive)
18,O=C(Nc1ccc(S(=O)(=O)Nc2nccs2)cc1)c1cc(=O)[nH]c2ccccc12,19.9% (inactive)
19,CC(C)(C)C(=O)Cn1c(NCCO)nc2ccccc21,9.85% (inactive)
20,CC(C)Cc1ccc(C(C)C(=N)N)cc1 (stereo not drawn),4.47% (inactive)
21,Cc1cc(C)c(NC(=O)CN2C(=O)NC(Cc3ccccc3)C2=O)c(C)c1 (stereo not drawn),11.3% (inactive)
22,Cc1ccc(/C=C/C(=O)O)cc1S(=O)(=O)N1CCC(Cc2ccccc2)CC1,-11.4% (inactive)
23,COC(=O)c1cc(C(=O)OCC(=O)Nc2cc(C)on2)cc([N+](=O)[O-])c1,4.62% (inactive)
24,CC(C)C[C@H](CO)Nc1nc(N(C)c2cccc(Cl)c2)c2ncn(C(C)C)c2n1,21.8% (inactive)

row,SMILES,inhibition
1,CSc1ccc(S(=O)(=O)NC2CCCCC2)cc1,1.25% (inactive)
2,CCOC(=O)/C(C#N)=C/c1ccc(OCC(=O)Nc2ccccc2)c(OC)c1,77.3% (active)
3,COc1cc(OC)c2ccc(=O)oc2c1C(CCN1CCN(c2ccccc2)CC1)c1ccc2c(c1)OCO2 (stereo not drawn),6.77% (inactive)
4,CO/N=C/CC(=O)c1ccc(OC)cc1,-19.6% (inactive)
5,COc1ccccc1-n1cn[nH]c1=S,11.5% (inactive)
6,CCCOc1ccccc1C1CC(=O)Nc2cc3c(cc21)OCO3 (stereo not drawn),85.8% (active)
7,O=C(O)c1cccc(NC(=O)c2cc(-c3cccc(Cl)c3)nc3ccccc23)c1,-25% (inactive)
8,COC(=O)C1=C(N)Oc2cc(C)[nH]c(=O)c2C1c1ccc(Cl)cc1 (stereo not drawn),-8.98% (inactive)
9,Clc1ccccc1CSc1nnc(-c2ccco2)c(-c2ccco2)n1,71.2% (active)
10,CCOC(=O)c1ccn(-c2nc(-c3ccco3)cc(C(F)(F)F)n2)n1,7.61% (inactive)
11,Cc1cc(C(=O)N2CCC(C(=O)O)CC2)c(C(F)(F)F)o1,1.47% (inactive)
12,COc1cccc(-c2nc3cc(C)ccc3o2)c1,61.7% (inactive)
13,COc1ccc(/C=C/C(=O)Nc2ccc3c(c2)OCCO3)cc1OC,-1% (inactive)
14,CC(C)(C)C(=O)NNC(=O)c1ccc(Oc2cc(Cl)cc(Cl)c2)o1,1.32% (inactive)
15,CN(C)CCCn1c(SCCN2C(=O)c3ccccc3C2=O)nc2ccccc2c1=O,4.6% (inactive)
16,Cc1ccc(C2=NN(C)c3nc4ccccc4n3C2)cc1,86.3% (active)
17,COCC(=O)Nc1nnc(COc2ccccc2)s1,-20.1% (inactive)
18,O=C(O)C(NS(=O)(=O)c1cccc2nsnc12)c1ccccc1 (stereo not drawn),16% (inactive)
19,O=c1ccnc(Nc2ccc(Cl)cc2)[nH]1,-1.5% (inactive)
20,CCn1cc(C(=O)NCc2ccc3c(c2)OCO3)c2cc(OC)c(OC)cc2c1=O,33.4% (inactive)
21,Cc1c(C(=O)N/N=C/c2ccccc2)[nH]c2c([N+](=O)[O-])cccc12,20% (inactive)
22,O=C(CCCN1C(=O)/C(=C/c2ccccc2)SC1=S)Nc1ccc(O)cc1,58.8% (inactive)
23,COc1cc([N+](=O)[O-])ccc1NC(=O)CN1CCCC1,-4.65% (inactive)
24,C=C(C)Cn1c(C)cc(C)c(S(=O)(=O)c2ccccc2C)c1=O,72.7% (active)

row,SMILES,inhibition
1,COc1cc(C)c(Cl)cc1S(=O)(=O)n1ccnc1,14.6% (inactive)
2,CCc1ccnc(NS(=O)(=O)c2ccc3c(c2)OCCO3)c1,16.7% (inactive)
3,COc1cc2[nH]c(=S)n(Cc3ccc(C)o3)c(=O)c2cc1OC,7.74% (inactive)
4,Cn1nccc1CNC(=O)c1ccnn1C,-26% (inactive)
5,N#CCC(=O)N/N=C/c1cn(Cc2ccc3ccccc3c2)c2ccccc12,1.95% (inactive)
6,CCCCCC(=O)NC(=S)NNC(=O)c1ccc([N+](=O)[O-])cc1,26.4% (inactive)
7,O=C(CC(NC(=O)c1ccccc1)c1ccccc1)Nc1ccc(F)c(F)c1 (stereo not drawn),105% (active)
8,CSc1sc(C(=O)NC(=O)NCc2cccnc2)c(C)c1-c1ccon1,28.4% (inactive)
9,FC(F)(F)c1cccc(-c2nc(COc3ccc(Cl)cc3Cl)no2)c1,-14.1% (inactive)
10,NC(=O)c1c(NC(=O)CSc2nc(N)cc(=O)[nH]2)sc2c1CCCC2,15.3% (inactive)
11,CC1CC2=C(CC1/C=N/NC(N)=S)C(C)(C)CCC2 (stereo not drawn),89.8% (active)
12,Brc1ccc2c(c1)[C@H]1OCC[C@H]1[C@@H](c1cccs1)N2,39.4% (inactive)
13,Cc1ccc(S(=O)(=O)N(C)CC(=O)NC2CCCC2)cc1,36.5% (inactive)
14,Cn1c(Cc2cccc3ccccc23)nnc1SCC(=O)N1CCN(c2cccc(Cl)c2)CC1,78.6% (active)
15,COCCN(Cc1cc2cc3c(cc2nc1Cl)OCO3)C(=O)c1cccc(C)c1,27.4% (inactive)
16,O=C(CSc1ccc(/C=N/NC(=O)c2cccc(F)c2)o1)Nc1ccccc1,-10.9% (inactive)
17,O=C(NCC1CCCO1)c1cc(-c2ccccc2)nc2ccccc12 (stereo not drawn),1.14% (inactive)
18,Cc1ccc(-c2nnn(CC(=O)N(Cc3ccco3)C(C(=O)NC(C)(C)C)c3ccncc3)n2)o1 (stereo not drawn),6.52% (inactive)
19,Cc1nnc2n1N=C(c1ccc3c(c1)NC(=O)CO3)CS2,8.13% (inactive)
20,O=C(Nc1ccc(S(=O)(=O)N2CCOCC2)cc1)c1ccc2ncsc2c1,2.87% (inactive)
21,CC1(C)CC2CC(C)(CN2c2ncnc3ccc(Br)cc23)C1 (stereo not drawn),70.5% (active)
22,CCOC(=O)c1c(-c2cccc(N)c2)cn2ccccc12,20% (inactive)
23,CC(C)(C)c1cc(P(=O)(c2ccccc2)c2ccccc2)ccc1O,9.08% (inactive)
24,N#Cc1c(NCCO)ccc([N+](=O)[O-])c1NCCO,14.8% (inactive)

row,SMILES,inhibition
1,COc1ccc(NC(=O)c2cn(-c3ccccc3)nc2SC)cc1,14.6% (inactive)
2,CCC(C(=O)OCC(=O)Nc1ccccc1-c1ccccc1)c1ccccc1 (stereo not drawn),6.12% (inactive)
3,CCn1c(SCC(=O)N/N=C/c2ccncc2)nc2ccccc21,24.8% (inactive)
4,COc1ccc(N2CCC(CNC(=S)Nc3c(C)cccc3C)C2)cc1 (stereo not drawn),18.6% (inactive)
5,NC(N)=N/N=C/c1ccc(OCc2ccc(Cl)cc2Cl)cc1,108% (active)
6,O=C1c2cccc3cc(Br)cc(c23)C(=O)N1Nc1ccccc1,63.7% (inactive)
7,Cc1ccc(OCC(=O)N/N=C/c2ccncc2)cc1,10% (inactive)
8,COC(=O)c1c(C)oc(C)c1S(=O)(=O)NCc1ccc(Cl)cc1,30.1% (inactive)
9,COc1cc2[nH]c(=S)n(Cc3ccc(F)cc3)c(=O)c2cc1OC,90.9% (active)
10,c1ccc(Nc2nc(-c3ccncc3)cs2)nc1,56.5% (inactive)
11,O=C1OC(/C=C/c2ccccc2)=NC/1=C/c1ccco1,0.75% (inactive)
12,CCc1c(C)nc2c(-c3ccccc3)c(C)nn2c1Nc1ccc(NC(C)=O)cc1,17.3% (inactive)
13,c1ccc(-c2ccnc3nc(-n4cccc4)nn23)cc1,7.91% (inactive)
14,CCCc1ccc(C(=O)[C@@H]2[C@@H](C(C)=O)N3c4ccc(F)cc4C=C[C@@H]3[C@@]23C(=O)Nc2ccccc23)cc1,72.2% (active)
15,CCOC(=O)C1=C(C)N=C2c3ccccc3C(=O)C2C1c1ccc(Br)cc1 (stereo not drawn),93.1% (active)
16,COc1cccc(/C=N/NC(=O)c2cccc([N+](=O)[O-])c2)c1OS(=O)(=O)c1ccc(C)cc1,0.84% (inactive)
17,CSc1nnnn1-c1c(C)cc(C)cc1C,3.56% (inactive)
18,Cn1nc(C(F)(F)F)c(C(=O)Nc2cccc(C(F)(F)F)c2)c1SCc1ccc(Cl)cc1,80.9% (active)
19,NNC(=O)COc1ccc(C2SCCS2)cc1,18.6% (inactive)
20,CCCCn1c(=S)[nH]c2ccccc2c1=O,-18.6% (inactive)
21,Cc1ccc(N=C2NC(=O)/C(=C/C=C/c3ccco3)S2)cc1C,84.4% (active)
